This is a sample that favours compounds with a hit; in the whole collection about 19% have one here.
IL-1B inflam inh = inflammasome signaling inhibition, IL-1 beta readout; THP-1 LPS/ATP IL-1B secretion, AlphaLISA, 16 h; stronger effect = lower value; activity change, % at 57.5 µM; 360,000 compounds, 4.7% hits; AID 743279; in the data active = activity change below about -50%; inconclusive = mostly about -30% to -49%
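Secreted IL-1B measured by AlphaLISA bead assay after 16 h compound exposure of THP-1 cells; compounds (final up to 57.5 uM) added 1 h before LPS (250 ng/mL) and ATP (1.25 mM) stimulation; lower signal means less secretion.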
DT40 TDP1 no CPT = qHTS for Inhibitors of human tyrosyl-DNA phosphodiesterase 1 (TDP1): qHTS in cells in absence of CPT. AID 686978, 2013. 420,000 compounds, 15% hits. Potency, µM (series often up to 46.2 µM), without a hit: at the highest dose activity change, negative = growth inhibition, hits mostly inhibitors. DT40 Tdp1-/- hTDP1 cells, no CPT, ATP luminescence, 48 h; also: potency is read from the fitted curve at half-maximal effect; nearly all actives have a fitted effect of over 55% in size
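No-CPT arm: Tdp1-/-;hTDP1 DT40 cells (400/well) plus compounds, incubated ≥48 hr at 37 °C. Readout CellTiter-Glo luminescence.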
TDP1 cell CPT = growth inhibition of DT40 Tdp1-/-;hTDP1 cells with camptothecin (screen for TDP1 inhibitors). 420,000 compounds, 12% hits. chicken DT40 Tdp1-/-;hTDP1 cells + 20 nM CPT, ATP luminescence, 48 h. Potency, µM (highest dose often 46.2 µM), for the others: at the top dose activity change, negative = growth inhibition, usual class: inhibitors; also: potency is read from the fitted curve at half-maximal effect; nearly all actives have a fitted effect of over 55% in size
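Cell growth measured by CellTiter-Glo luminescence after a minimum 48 h, 37 C compound exposure with 20 nM CPT in Tdp1-knockout DT40 cells stably expressing hTDP1, seeded 400/well; qHTS titration format.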
HT1080NT lethal = kills 2HG-producing HT-1080-NT fibrosarcoma cells. HT-1080-NT fibrosarcoma viability, CellTiter-Glo ATP luminescence, 48 h. Potency, µM (top dose mostly 46.1 µM), for the others: top-dose activity, negative = less viability, hits mostly cytotoxic. 360,000 compounds, 1.6% hits;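 also: NT is the 2HG producing partner of a matched IDH1 knockdown line; potency is read from the fitted curve at half-maximal effect; 0% = DMSO-treated cells and -100% = media-only wells without cells; nearly all actives have a fitted effect of over 55% in size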
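HT-1080-NT fibrosarcoma cells (2HG-overproducing), 750 cells/well in RPMI with 5% FBS, dosed after 2 h and incubated 48 h at 37C. CellTiter-Glo luminescence normalized to DMSO and no-cell wells; concentration-response curves fitted and classed.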
HT1080 IDH1KD tx = HT-1080 IDH1 knockdown cell toxicity (counter line) | Potency, µM (doses to about 46.1 µM), for inactives: top-dose activity, negative = toxicity, most hits filed as cytotoxic | HT-1080 IDH1 knockdown viability, ATP luminescence, 48 h | 360,000 compounds, 2% hits;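 also: potency is read from the fitted curve at half-maximal effect; 0% = DMSO wells and -100% = cell-free medium wells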
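Viability of IDH1-knockdown HT-1080 fibrosarcoma cells was assessed by CellTiter-Glo after 48 h at 37 °C with titrated compound; concentration-effect curves were classified by fit quality and response size.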
* marks the source's active call; other numbers are inactive results; [ ] = remark or other dose. Unless noted, calls follow the shape of the dose curve; as a rule, active = well fitted curve in the direction sought with a large enough effect; inconclusive = small, poorly fitted or top-dose-only effect, or another doubt; inactive = no such curve, though single readings can be large; an effect the other way counts as inactive or inconclusive. Unless noted, % is scaled to controls: 0 for no effect and ±100 for the full control effect.

What do the screens show for `C#CCNC(=O)C1=C[C@H](c2ccc(Br)cc2)C[C@H](OCc2ccc(CO)cc2)O1`?
IL-1B inflam inh: -16.7; DT40 TDP1 no CPT: -9.2%; TDP1 cell CPT: -14.7%; HT1080NT lethal: 6.8%; HT1080 IDH1KD tx: 6.7%

What do the screens show for `CCn1cc(CNC(=O)c2cc(Cl)ccc2OC)c(C)n1`?
IL-1B inflam inh: -2.1; DT40 TDP1 no CPT: inconclusive; TDP1 cell CPT: 1.3%; HT1080NT lethal: 12.7%; HT1080 IDH1KD tx: 3.2%

How did COc1ccccc1C(=O)Nc1ccc(C)cc1C(=O)c1ccccc1 do in these assays?
IL-1B inflam inh: -7.0; DT40 TDP1 no CPT: -27.8%; TDP1 cell CPT: -11.2%; HT1080NT lethal: 17.9%; HT1080 IDH1KD tx: 5.9%

What do the screens show for `c1ccc(CCNc2ccnc3cc4ccccc4cc23)cc1`?
IL-1B inflam inh: -101.8*; DT40 TDP1 no CPT: 7.31µM*; TDP1 cell CPT: 5.8µM*; HT1080NT lethal: 18.4µM*; HT1080 IDH1KD tx: 20.6µM*

How did COc1ccc2cc(C(=O)C3CCCN(C(=O)c4cncs4)C3)ccc2c1 (stereo not given) do in these assays?
IL-1B inflam inh: -17.9; DT40 TDP1 no CPT: 11.6µM*; TDP1 cell CPT: 18.4µM*; HT1080NT lethal: -0.7%; HT1080 IDH1KD tx: -9.6%

Results for COc1ccc2cc(C(=O)C3CCCN(C(=O)c4cnn(C(C)C)c4)C3)ccc2c1 (stereo not given) ?
IL-1B inflam inh: 13.9; DT40 TDP1 no CPT: inconclusive; TDP1 cell CPT: 25.9µM*; HT1080NT lethal: 2.4%; HT1080 IDH1KD tx: -2.2%

Results for CCc1cc(C(=O)/C=C/c2cc3c(cc2C)OCCO3)c(O)cc1O ?
DT40 TDP1 no CPT: 11.2µM*; TDP1 cell CPT: 12.6µM*; HT1080NT lethal: inconclusive; HT1080 IDH1KD tx: -65.9%

How did COc1ccc(-n2nnnc2C2c3ccccc3C(=O)N2C2CCN(Cc3ccccc3)CC2)cc1 (stereo not given) do in these assays?
IL-1B inflam inh: 1.7; DT40 TDP1 no CPT: 16.4µM*; TDP1 cell CPT: inconclusive; HT1080NT lethal: 7.8%; HT1080 IDH1KD tx: 2.5%

How did CC(C)Cn1c(-c2ccc(C#N)cc2)nc2c1c(=O)[nH]c(=O)n2CC(C)C do in these assays?
IL-1B inflam inh: -15.9; DT40 TDP1 no CPT: inconclusive; TDP1 cell CPT: inconclusive; HT1080NT lethal: 2.0%; HT1080 IDH1KD tx: -10.2%

Results for CCN(C(=O)c1ccc(S(=O)(=O)N2CCCC2)cc1)C1CCS(=O)(=O)C1 (stereo not given) ?
IL-1B inflam inh: 14.4; DT40 TDP1 no CPT: 4.9%; TDP1 cell CPT: 1.8%; HT1080NT lethal: 7.6%; HT1080 IDH1KD tx: 2.5%

Results for CC(=O)Nc1ccc(OC(C)=O)cc1 ?
DT40 TDP1 no CPT: -1.5%; TDP1 cell CPT: -3.8%

How did O=C(NCCCc1nc2ccccc2[nH]1)c1cccs1 do in these assays?
IL-1B inflam inh: 9.3; DT40 TDP1 no CPT: 11.7%; TDP1 cell CPT: -6.3%; HT1080NT lethal: 14.1%; HT1080 IDH1KD tx: 3.2%

What do the screens show for `Cc1[nH]c(=O)[nH]c(=O)c1/C=N/NC(=O)CCNC(=O)OC(C)(C)C`?
IL-1B inflam inh: -60.2*; DT40 TDP1 no CPT: 21.8%; TDP1 cell CPT: -0.8%; HT1080NT lethal: 10.4%; HT1080 IDH1KD tx: 8.1%

How did O=C(OCCNc1ccc(C(F)(F)F)cc1[N+](=O)[O-])c1cc2ccccc2oc1=O do in these assays?
IL-1B inflam inh: 18.0; DT40 TDP1 no CPT: -15.7%; TDP1 cell CPT: 2.1%; HT1080NT lethal: 10.8%; HT1080 IDH1KD tx: 11.9%

Results for Cc1ccccc1-c1nc(CS(=O)(=O)CC(=O)N2CCN(C)CC2)c(C)o1 ?
IL-1B inflam inh: 0.6; DT40 TDP1 no CPT: 4.3%; TDP1 cell CPT: -5.0%; HT1080NT lethal: -9.1%; HT1080 IDH1KD tx: -2.2%

Results for COc1cc(C(=O)Nc2ccccc2NC(=O)c2cc(OC)c(OC)c(OC)c2)cc(OC)c1OC ?
IL-1B inflam inh: 20.3; DT40 TDP1 no CPT: -9.3%; TDP1 cell CPT: 2.6%; HT1080NT lethal: 11.7%; HT1080 IDH1KD tx: -1.6%

How did CCc1nc2c(OCCc3cccc(OC)c3)cccn2c1N(C)C(=O)c1cccs1 do in these assays?
IL-1B inflam inh: -1.2; DT40 TDP1 no CPT: inconclusive; TDP1 cell CPT: 20.6µM*; HT1080NT lethal: inconclusive; HT1080 IDH1KD tx: inconclusive

How did O=C(NCc1cccc(C(F)(F)F)c1)c1cccc2c1C(=O)c1ccc(N3CCC(Cc4ccccc4)CC3)cc1S2(=O)=O do in these assays?
IL-1B inflam inh: -1.5; DT40 TDP1 no CPT: 7.31µM*; TDP1 cell CPT: inconclusive; HT1080NT lethal: inconclusive; HT1080 IDH1KD tx: 11.2%

How did Cc1ccc(C(=O)c2cn[nH]c2-c2cc(Cl)ccc2O)cc1 do in these assays?
IL-1B inflam inh: 24.9; DT40 TDP1 no CPT: inconclusive; TDP1 cell CPT: inconclusive; HT1080NT lethal: inconclusive; HT1080 IDH1KD tx: inconclusive

How did CCn1ccnc1CNC(=O)c1ccc(OC2CCN(C(=O)COC)CC2)cc1 do in these assays?
IL-1B inflam inh: 9.4; DT40 TDP1 no CPT: 9.8%; TDP1 cell CPT: 1.9%; HT1080NT lethal: 9.4%; HT1080 IDH1KD tx: 13.3%

Results for O=C(N/N=C/c1ccccc1)C(O)c1ccccc1 (stereo not given) ?
IL-1B inflam inh: 14.2; DT40 TDP1 no CPT: 10.0%; TDP1 cell CPT: -9.6%; HT1080NT lethal: -8.1%; HT1080 IDH1KD tx: -12.4%

What do the screens show for `COc1ccc(/C(C)=N/NC2=NCCN2)cc1Cl`?
IL-1B inflam inh: -73.8*; DT40 TDP1 no CPT: -18.7%; TDP1 cell CPT: -11.6%; HT1080NT lethal: -16.6%; HT1080 IDH1KD tx: -8.3%

What do the screens show for `Cn1c(=O)c2[nH]c(CCc3ccncc3)nc2n(C)c1=O`?
IL-1B inflam inh: 17.4; DT40 TDP1 no CPT: -15.3%; TDP1 cell CPT: 14.4%; HT1080NT lethal: 0.5%; HT1080 IDH1KD tx: 0.7%

Results for CCOc1cc(N2CCOCC2)c(OCC)cc1NC(=O)c1ccc(-n2ccnc2)c([N+](=O)[O-])c1 ?
IL-1B inflam inh: 12.3; DT40 TDP1 no CPT: 14.6µM*; TDP1 cell CPT: -29.6%; HT1080NT lethal: -12.0%; HT1080 IDH1KD tx: -13.9%

How did COc1ccc(COC(=O)c2cc([N+](=O)[O-])ccc2N2CCOCC2)cc1F do in these assays?
IL-1B inflam inh: 0.6; DT40 TDP1 no CPT: 0.0116µM*; TDP1 cell CPT: 0.0231µM*; HT1080NT lethal: 0.0058µM*; HT1080 IDH1KD tx: 0.0052µM*

How did CCOC(=O)C(=O)c1csc(NC(=O)CCSc2ccc(C)cc2)n1 do in these assays?
IL-1B inflam inh: 11.9; DT40 TDP1 no CPT: 17.0%; TDP1 cell CPT: 12.6%; HT1080NT lethal: 6.6%; HT1080 IDH1KD tx: 11.6%

Screening data deposited in PubChem BioAssay by National Center for Advancing Translational Sciences (NCATS).
